# Results taken from the supplement of paper PMC10338343.
# ± gives the standard deviation.
# Tested on: MILI (PIWIL2) piRISC loaded with L1MC piRNA (26 nt)
# Test: pre-steady-state target cleavage rate (min^-1); guide: L1MC piRNA 5'p-UAACUAAAUACUAUGCAAGCUGUAGG; MIWI and MILI are mouse PIWI proteins and EfPiwi is from a freshwater sponge; tags in brackets are library labels; higher = faster piRNA-guided slicing of the target
# Details: auxiliary factor: 500 nM mouse GTSF1
# In short: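 Cleave-'n-Seq used a transcribed, DNA-blocked target RNA library at 0.1 nM and active affinity-purified piRISC with one synthetic guide at 1 nM, with or without 500 nM GTSF1 partner protein, in HEPES–potassium acetate buffer at 33 °C for 0–8 or 0–960 min. Uncleaved targets were sequenced and normalised to depth and to weakly complementary targets, and three trials were pooled with k3 capped at 0.0001 min^-1. The pre-steady-state cleavage rate was estimated by a burst-and-steady-state fit.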
row,Sequence,pre-steady-state target cleavage rate
1,UCCUGGUACAGCUUGCAUAGUAUUAUGAAA,0.00782 ± 0.0056
2,UCCUGGAUCACGUUGCAUAGUAUUUUCAAA,0.0743 ± 0.025
3,UCCUGGAUGUCGAUGCAUAGUAUUUAGCUUA,0.0496 ± 0.014
4,UCCUGGAUGUCGAAGCAUAGUAUUUAGUGUA,0.035 ± 0.012
5,UCCUGGAUGACGAUGCAUAGUAUUUACAAA,0.0245 ± 0.011
6,UCCUCCUACAGCUUGCAUAGAAUUUACUUA,0.0813 ± 0.022
7,UCCUGGAUGUCGUUGCAUAGUAUUUUCUUA,0.00558 ± 0.0035
8,UCCUCCUACAGCUAGCAUAGUAUUUUCAAA,0.137 ± 0.027
9,UCCUGGAACAGCUUGCAUAGUAUUAUCAAA,0.0521 ± 0.017
10,UCCUCCUACAGCUUGCAAAGUAUUUACAAA,0.0935 ± 0.021
11,UCCUGGAUGUCGAAGCAUAGUAUAAAGUUA,0.0127 ± 0.0053
12,UCCUGGAACAGCUUCGUUAGUAUUUAGUAA,0.115 ± 0.017
13,UCCUGGUACAGCUUGCAUAGAUUUUAGUAA,0.0172 ± 0.008
14,UCCUGGAUCAGCUUGCAUAGUAUUUUCUAA,0.0634 ± 0.017
15,UCCUGCUACAGCUUGCAUAGUAUAUUCAAA,0.209 ± 0.059
16,UCCUGGUACAGCUUGCAGUAGUAUUUAGUUA,0.00495 ± 0.0037
17,UCCUGGAUCAGCUUGCAUACUAUUUUGUUA,0.0178 ± 0.0061
18,UCCUGCUACAGCUUGCAUAGUAUAUACUUA,0.0361 ± 0.011
19,UCCUGGAUGAGCUUGCAUAGAAUUUUGUUA,0.0139 ± 0.0063

row,Sequence,pre-steady-state target cleavage rate
1,UCCUGGAACUGCUUGCAUAGUAUUUUCAAA,0.0118 ± 0.0046
2,UCCUGGAUGUCCUAGCAUUGUAUUUAGUUA,0.0111 ± 0.0048
3,UCCUGGAUGUCGAACGAUAGUAUUUAGUAA [g3:g14:cont:t1A],< 0.0001
4,UCCUGGAUGAGCUUGCAUAGUAAAAAGUUA,0.0673 ± 0.016
5,UCCUGGAACAGCUUGCAUAGUAAAAAGAAA,0.0185 ± 0.0077
6,UCCUGGAUGUCCAUGCAUAGUAUUUAGUAA,0.0373 ± 0.011
7,UCCUGGAUGUCCUAGCAUAGUAUUUAGUAA,0.143 ± 0.031
8,UCCUGGAACAGCUUGCAUAGAUUUUAGUAA,0.0259 ± 0.0091
9,UCCUGGAUCAGCUUGCAUGUAUUUAGUUA,0.041 ± 0.0073
10,UCCUGGAUGUGCUUGGAUUGUAUUUAGUUA,0.00469 ± 0.0044
11,UCCUGGUACAGCUUGCAUAGAAUAUAGUUA,0.102 ± 0.028
12,UCCUGGAUCAGCUAGCAUAGUAUUUAGAAA,0.139 ± 0.016
13,UCCUGGAUGUGCUUGGAUAGUAUUUUGUUA,0.0685 ± 0.02
14,UCCUGGAUCAGCUAGCAUAGUAUUUACUUA,0.134 ± 0.018
15,UCCUGGAUGAGCUUGCAAAGUAAUUAGUUA,0.0348 ± 0.0091
16,UCCUGGAUGUCGAUGCAUAGUAUUUUGUUA,0.0682 ± 0.016
17,UCCUGGAUGAGCUUGCAUAGUAUAAUGUAA,0.00667 ± 0.0048
18,UCCUGGAUGUCCUUGCAUUCUAUUUAGUUA,0.00856 ± 0.0043
19,UCCUGGAUGUCCUUGCAUUGUAUUUAGAUA,0.0401 ± 0.011
